Screens deposited in PubChem by several laboratories.
The list is not random: actives were taken first. Their share in the collection is about 5%.
PREPL inhibitor: PREPL enzyme inhibitors, primary screen, biochemical, fluorescence polarization | Prolyl endopeptidase-like (Homo sapiens), Q4J6C6 | recombinant PREPL, fluorescence polarization activity-based probe | inhibition, % at 5.96 µM | hit rate 0.68% among 320,000 | AID 2751, 2010; in the data active = inhibition above about 43%
CHT allo act: CHT positive allosteric modulators, primary screen, cell-based, membrane potential dye, choline EC20 | CHT-expressing cells; stronger effect = higher value; LV-AA mutant CHT in HEK293 cells | B-score at 10 µM | High affinity choline transporter 1 (Homo sapiens), Q9GZV3 | hit rate 0.49% among 310,000 | AID 488977, 2010;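 active = initial fluorescence not abnormally high and integrated response B-score, plate-corrected, over 3 SD above library mean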
ALR inh: inhibitors of human ALR sulfhydryl oxidase, primary screen, biochemical, H2O2 detection, HRP-luminol luminescence, single point; purified ALR, DTT oxidation; hit rate 3.8% among 290,000; FAD-linked sulfhydryl oxidase ALR (Homo sapiens), P55789; inhibition, % (concentration not given with the values);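 active = mean replicate inhibition above about 79%, with every replicate also reaching it, limit read from the data; inconclusive = only one of the two criteria met; inactive = mean below limit and not every replicate reaching it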
Target sequence (P55789 whole entry, looked up): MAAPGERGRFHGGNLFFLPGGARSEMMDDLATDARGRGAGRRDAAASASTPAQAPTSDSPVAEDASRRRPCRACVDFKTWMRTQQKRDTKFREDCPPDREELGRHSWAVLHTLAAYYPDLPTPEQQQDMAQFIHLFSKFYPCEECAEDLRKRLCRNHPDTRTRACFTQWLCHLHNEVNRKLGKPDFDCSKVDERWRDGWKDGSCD
CHT inh: inhibitors of human choline transporter CHT. High affinity choline transporter 1 (Homo sapiens), Q9GZV3. CHT-expressing cells, membrane potential dye, choline response; stronger effect = lower value. B-score at 10 µM. hit rate 0.86% among 310,000;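 active = B-score over 3 SD under the library average, and starting fluorescence ratio not unusually high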;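 note: choline stimulus applied at its EC90 after an EC20 pre-addition; B-score computed on integrated fluorescence ratio after choline addition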
AI-2 QS mod: Vibrio harveyi AI-2 quorum sensing modulators, primary screen, JMH597 strain, luminescence/OD600 ratio; Vibrio harveyi JMH597 AI-2 luminescence/OD600 ratio, 9 h; stronger effect = lower value; strain lacks LuxN and CqsS sensors; 0 = neutral-control median; activity change, % at 7.5 µM; hit rate 0.4% among 300,000; in the data active = activity change below about -75%, passing the limit was not always enough; inconclusive = no clear call, values can overlap the other calls;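 note: luminescence divided by OD600 gain over 9 h not by final OD600 alone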
CHT act confirm: CHT activators, confirmation, cell-based, membrane potential dye, duplicate; shares compounds with CHT allo act; activation, % at 10 µM; hit rate 91% among 2,500; CHT-expressing cells, membrane potential dye fluorescence (FDSS); % of choline EC20–EC90 response window; HEK293 expressing CHT LV-AA mutant; choline added at its EC20; AID 504833, 2011;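 active = primary screen active, with duplicate mean activation above negative control mean plus 3 SD, cut at about 11% in these data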
HEK293 MP dye: membrane potential response in parental HEK293 cells, counter-screen for CHT activator project, cell-based, membrane potential dye; shares compounds with CHT allo act; membrane potential dye fluorescence (FDSS); measured after EC20 choline addition; ratio readout change at 10 µM, hits read low; hit rate 62% among 2,500; AID 623908, 2012;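 active = duplicate-averaged ratio beyond 3 SD from buffer wells, up or down, though filed actives are nearly all decreases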
Each line names hits and unclear results; the compound was inactive in the other large screens (follow-up assays come after a bar, where shown); ! = a repeat was not active.

CNC(=O)/C(C#N)=C/c1c(N2CCCCCC2)nc2ccccn2c1=O	CHT allo act 6.4 (no result: ALR inh) | CHT act confirm inactive | HEK293 MP dye -36
CCCN1C2=NCCN2c2ccccc21	CHT allo act 6.4 | CHT act confirm 41 | HEK293 MP dye -36
CC1CCCN(S(=O)(=O)c2ccc(NC(=O)C3CCN(C(=O)C(C)(C)C)CC3)cc2)C1 (stereo unspecified)	none (no result: CHT allo act, CHT inh, AI-2 QS mod)
Cn1c(=O)n(CC(=O)NCC2CCCO2)c(=O)c2c3c(sc21)CCCC3 (stereo unspecified)	none
COC(=O)[C@@H]1[C@@H](C)N(Cc2ccccc2)C(=O)N[C@H]1c1cccc(C(F)(F)F)c1	CHT allo act 9.4 | CHT act confirm inactive | HEK293 MP dye inactive
Cc1cccnc1NC(=S)Nc1ccc(F)cc1F	none
Brc1ccc2c(c1)OCCOCCOc1cc(Br)ccc1OCCOCCOCCO2	CHT allo act 14 | CHT act confirm 57 | HEK293 MP dye inactive
CC(=O)N1CC[n+]2c(-c3ccc(Cl)cc3)csc21	ALR inh 98.5 | CHT act confirm 46.8 | HEK293 MP dye -23
CC(C)CCC(CCNCc1ccccn1)c1ccc(Cl)cc1 (stereo unspecified)	none | CHT act confirm 33 | HEK293 MP dye inactive
Cc1cc(C)n2cc(CSc3nc4cc(Cl)ccc4o3)nc2n1	none
Cc1ccc2c(n1)sc1c(N)ncnc12	CHT allo act 8.32 | CHT act confirm 53.2 | HEK293 MP dye -32.4
NC(=O)c1ccccc1NC(=S)NC(=O)CCc1ccccc1	none (no result: ALR inh) | CHT act confirm inactive | HEK293 MP dye inactive
C=CCOC(=O)C1=C[C@@H](c2ccc(Br)cc2)[C@H](CCCO)[C@@H](OCC)O1	CHT allo act 6.7 | CHT act confirm 25 | HEK293 MP dye inactive
Cc1cccc(-c2nc(CN3CCCC(C(=O)NC4CCCCCC4)C3)c(C)o2)c1 (stereo unspecified)	none
CCc1ccc(-c2csc3[n+]2CCN3C(C)=O)cc1	ALR inh 98.9 | CHT act confirm 41.2 | HEK293 MP dye inactive
COc1ccc(OCC(=O)Nc2ccc3c(c2)nc(CCn2ccccc2=O)n3C)cc1	none
CCOc1ccc(S(=O)(=O)N2CCCCC2)cc1NC(=O)C1CSC2(C)CCC(=O)N12 (stereo unspecified)	none | CHT act confirm 26 | HEK293 MP dye inactive
O=C(N/N=C/c1cccnc1)c1ccc([N+](=O)[O-])cc1Cl	none
CCOc1ccc(-c2nnn(CC(=O)NCc3ccccc3)n2)cc1	none
COCC1CCN(Cc2cn[nH]c2-c2ccc(OC)cc2F)C1 (stereo unspecified)	none | CHT act confirm 20.6 | HEK293 MP dye inactive
CC(=O)N1c2ccc(S(=O)(=O)N(C)Cc3ccco3)cc2CC1C (stereo unspecified)	none
CCC(=Nc1ccccc1OC)C1=C(O)CC(c2ccccc2)CC1=O (stereo unspecified)	CHT allo act 12 | CHT act confirm 32 | HEK293 MP dye inactive
Cc1cc(C)nc(/N=C(\N)Nc2ccc(SC(F)F)cc2)n1	none | CHT act confirm 46 | HEK293 MP dye -49
O=C(NCc1ccco1)c1ccc(Cn2cc([N+](=O)[O-])cn2)o1	none
CCCCOC(=O)N1CCOCCOCCOCC1	none | CHT act confirm 17 | HEK293 MP dye inactive
COC(=O)[C@H](Cc1ccccc1)NC(=O)N1CCCCC1	none
O=C(CN1C(=O)NC2(CCCC2)C1=O)N1CCN(Cc2ccccc2)CC1	none
Cn1c(C(=O)NC2CC2)cc2c(=O)n(C)c3ccccc3c21	none | CHT act confirm 36 | HEK293 MP dye -30
Cc1cc(C)nc(SCC(=O)Nc2ccc(S(=O)(=O)Nc3ncccn3)cc2)n1	none
O=C(Cc1ccccc1F)Nc1ccc(S(=O)(=O)N2CCCCC2)cc1	none
CN(CC(=O)Nc1cccc(F)c1)C(=O)C1CCN(S(=O)(=O)c2ccc3c(c2)OCCO3)CC1	none
COCCOC(=O)c1[nH]c2c(c1C)C(=O)CC(c1ccccc1)C2 (stereo unspecified)	none (no result: ALR inh) | CHT act confirm inactive | HEK293 MP dye inactive
COc1ccc(CNc2ccc3c(c2)nc(C)n3C)cc1OC	CHT allo act 6.6 | CHT act confirm 26 | HEK293 MP dye -48
CCN1CCc2nc(NC(=O)C(c3ccccc3)c3ccccc3)sc2C1	none (no result: ALR inh) | CHT act confirm 17.2 | HEK293 MP dye inactive
Nc1c(S(=O)(=O)c2ccccc2)c2nc3ccccc3nc2n1CCN1CCOCC1	none
Cc1c(C)c2ccc(OC(C)C(=O)NCCCn3ccnc3)c(C)c2oc1=O (stereo unspecified)	none | CHT act confirm 62 | HEK293 MP dye -36
CSCCC(NS(=O)(=O)c1ccc2c(c1)oc(=O)n2C)C(=O)NCc1ccc(C)cc1 (stereo unspecified)	none
COc1ccccc1C(=O)NCC(=O)NCCc1ccc(Cl)cc1	none
CC(C)(C)OC(=O)[C@H]1[C@H](c2ccc([N+](=O)[O-])cc2)C2(C(=O)c3ccccc3C2=O)C2c3ccccc3C=NN21 (stereo partly specified)	none | CHT act confirm 37 | HEK293 MP dye inactive
Cc1ccc2cn[nH]c2c1[N+](=O)[O-]	none
Cc1ccc(-n2ncc3c2CCCC3NC(=O)c2ocnc2C)cc1C (stereo unspecified)	none
Cc1ccc(N2CC(C(=O)N(C)CC(=O)Nc3ccc(Cl)c(C(F)(F)F)c3)CC2=O)cc1 (stereo unspecified)	none (no result: AI-2 QS mod)
O=C(NN=C1CCCCCCC1)c1ccc2ccccc2n1	none
COc1ccc(-c2csc(NC(CO)c3nc4ccccc4n3CCCO)n2)cc1 (stereo unspecified)	none
COc1cc(C(C(=O)NC(C)(C)C)N(C(=O)CNC(=O)c2cccs2)c2cccnc2)cc(OC)c1OC (stereo unspecified)	none
O=C(NCC(c1ccco1)N1CCCC1)c1ccccc1Sc1ccc(C(F)(F)F)cc1[N+](=O)[O-] (stereo unspecified)	none | CHT act confirm 26 | HEK293 MP dye inactive
